The text below walks through data of PubChem BioAssay (NCI).

The panel holds about 79,000 compounds, 15% with a hit somewhere; the sample as a whole holds those more often. A number with no mark means an inactive call. Activity calls are given as the source filed them. Rule as the data show it: active = growth inhibition above about 70%; inactive = the rest.

A short description of this experiment: NCI Yeast Anticancer Drug Screen. Data for the sgs1 mgt1 strain (AID 161).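 Also: 0% = growth of cultures given vehicle only.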 Particulars: S. cerevisiae sgs1 mgt1 strain, at 50.0 µM, hits give high values. In a few lines:
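This yeast growth screen uses a strain with defined DNA-repair lesions; compound-treated growth is compared with vehicle-treated growth.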
For `CCCCOB1OC(c2ccccc2)(c2ccccc2)c2ccccc2C(c2ccccc2)(c2ccccc2)O1`, the growth inhibition was 27.2%.
For `O=S(=O)(Cc1c[nH]c2ccccc12)c1ccccc1`, the growth inhibition is 31.1%.
Take `C=CCSC(=S)NC`: the growth inhibition was -2.7%.
Consider `CC(=O)Nc1ccc(S(=O)(=O)NCCC(=O)O)cc1`, for which the growth inhibition was 2.45%.
On to `Cc1nc2c3c4c(sc3nc(C)n2n1)CCCC4`, for which the growth inhibition was 22.2%.
Under `C=C1C(=O)OC2(C)CCC1CC1OC1(C)CC/C=C(\C)CCC2OC(C)=O` (stereo not given) stands 17.4%; under `OCC1(CO)CCCO1`, -10.4%; under `CC(=O)C(C(=O)NCc1ccccc1)C(c1ccc2c(c1)OCO2)C(C(C)=O)C(=O)NCc1ccccc1` (stereo not given), -23.6%.
Take `OCCCN1CCN(CCO)CC1`: the growth inhibition is -12.7%.
Consider `COC(=O)C1OC(O[C@H]2CC[C@]3(C)[C@H]4CC=C5[C@@H]6CC(C)(C)CC[C@]6(C(=O)OC6OCC(O)C(O)C6OC6OC(C)C(OC7OCC(OC8OCC(O)C(O)C8O)C(O)C7O)C(O)C6O)[C@H](O)C[C@@]5(C)[C@]4(C)CC[C@H]3C2(C)C)C(O)C(O)C1O` (stereo not given in full), for which the growth inhibition is 10.3%.
As for `C/C(CCc1ccccc1Br)=N/NC(N)=O`, the growth inhibition is -8.55%.
For the compound `Cc1cc(C)c2nc3c(c(C(O)C4CCCCN4)c2c1)CC/C3=C\c1ccc(Cl)cc1` (stereo not given), the growth inhibition was 16.9%.
With `O=C(NC(=O)C1CCC(=O)N1Cc1ccccc1)NC1CCC(=O)N1Cc1ccccc1` (stereo not given), the growth inhibition is -26.1%.
With `O=C(O)c1cc(Br)cc([N+](=O)[O-])c1`, the growth inhibition is -14.9%.
`CC(=O)CC(=O)C(F)(F)F`: the growth inhibition was -20.5%.
In the case of `N#CC(C#N)=C(N)/C(C#N)=C/c1ccc(O)c(O)c1`, the growth inhibition was -5.25%.
On to `C/C(O)=C(\C=N\C(=S)N=Nc1c(O)[nH]c2ccccc12)C(=O)Nc1ccccc1C`, for which the growth inhibition is 43.4%.
For the compound `CC(C)(C)NC(NC(C)(C)C)=C(/C=C(/Cl)[N+](=O)[O-])[N+](=O)[O-]`, the growth inhibition was 0.45%.
For the compound `C1CCC(c2nn[nH]n2)CC1`, the growth inhibition was 3.25%.
Consider `NC(=NC1CCCCC1)/N=C(/N)Nc1ccc(Cl)cc1`, for which the growth inhibition is 5%.
Turning to `C#CCN(C(=O)C(F)(F)F)C(/C=C\C(=O)OC)(C(=O)OCC)C(=O)OCC`, the growth inhibition is -0.45%.
For the compound `c1ccc(-c2oc3ccccc3c2-c2ccc(OCCN3CCCC3)cc2)cc1`, the growth inhibition was 99.7% (active).
Under `NC(=O)C(=CNC(=S)Nc1ccc(S(=O)(=O)Nc2ccccn2)cc1)C(N)=O` stands 22.3%.
Consider `O=C1c2ccccc2C(=O)N1/N=N/N1C(=O)c2ccccc2C1=O`, for which the growth inhibition was 98.1% (active).
On to `CN1CCCC(CO)C1` (stereo not given), for which the growth inhibition was -7.65%.
Under `CCCC(=O)Oc1cc(C)ccc1C(C)(C)C` stands -12.3%; under `COc1cc(CCCCC(=O)O)ccc1OC(=O)c1ccccc1`, 1.85%; under `O=[N+]([O-])c1nccn1CCCNc1c2ccccc2nc2ccccc12`, 27.8%.
For the compound `C(=N\c1nnc2ccccn12)/c1ccccc1`, the growth inhibition is -21.7%.
In the case of `NC(Cc1cccc2ccccc12)C(=O)O` (stereo not given) it was 10.4%; in that of `Clc1cc(/C=C/c2ccccc2)c2ccccc2n1`, 12.6%.
In the case of `CCN(CC)CCn1ncc2ccc3c(c(=O)c4cccnc4n3CCN(CC)CC)c21` it was 13.2%; in that of `O=c1c2n[nH]nc2nc2n1CC(c1ccccc1)S2` (stereo not given), -15.6%; in that of `O=C(OCc1ccccc1)C1CC1` (tested in a mixture with another compound), 15.4%.
In the case of `Cc1nn(C(=O)c2ccncc2)c2c1C(c1ccccc1[N+](=O)[O-])SC(N)=N2` (stereo not given) it was 40.1%.
Regarding `C=CNC(=S)n1nc(-c2ccccc2NC(=O)C(F)(F)F)c(=O)n(C(=S)NC=C)c1=S`, the growth inhibition was 30.4%.
Regarding `O=c1c(O)c(-c2ccc(O)cc2O)oc2cc(O)cc(O)c12`, the growth inhibition is -3.55%.
As to `O=C(O)CN1CCCCC1`, the growth inhibition was -3.8%.
Regarding `O=c1c(=[n+]2ccc(=C([O-])c3ccccc3)cc2)/c(=N/S(=O)(=O)c2ccccc2)c(=O)c2ccccc12`, the growth inhibition was 39.8%.
In the case of `N#Cc1cc(Cl)ccc1N=Cc1c(Cl)cccc1Cl` it was 39.4%.
